# Where “and” joins values, the source holds several entries; their conditions need not be identical. Equal values may be shown once. Results filed as inconclusive are left out. For some assays here: Entries with a potency or affinity are not part of this list. Calls of active or inactive are those of the source.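 How the source made its calls, unless noted: active means at least 20% inhibition of 6-phosphogluconate dehydrogenase activity; inactive means the rest.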
# Key:
# [1] = blockers of polyQ-driven CASP3 activation – cell-based (AID 1583); settings: polyglutamine-induced caspase-3 activation, cell assay; stronger effect = higher value;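 tested at 10 µM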
# [2] = yeast 75Q aggregation reduction – 75Q-TubU reporter (AID 1593); settings: Yeast 75Q polyglutamine aggregation reporter
# [3] = restoration of touch response, mutant HTT neurons – whole organism, C. elegans mechanosensory neurons, N-terminal huntingtin (AID 1599); settings: C. elegans polyQ-huntingtin mechanosensory neurons, stronger effect = higher value
# [4] = blockers of cytochrome c efflux from mitochondria – biochemical, purified mitochondria (AID 1603); settings: stronger effect = lower value;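 further: mouse liver mitochondria challenged with calcium chloride; signal normalized to the plate average as 100%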
# [5] = polyglutamine aggregate formation blockers (AID 1604); settings: polyglutamine-induced protein aggregation inhibition assay; stronger effect = higher value; tested at 2.5 µM
# [6] = glutamate transport activators, MN-1 cells, MN-1 cell line (AID 1612); settings: MN-1 motor neuron cells, stronger effect = higher value;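 further: tested at 1 µM final; 0% = mean of DMSO vehicle wells on each plate; positive means more glutamate uptake than control and negative means less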
# [7] = 75Q-TubH aggregate inhibition, S. cerevisiae, yeast (AID 1616); settings: S. cerevisiae 75Q-TubH polyglutamine aggregation suppression; stronger effect = higher value
# [8] = P. berghei load reduction in hepatocytes – cell-based, HepG2, luciferase luminescence, HepG2 viability, primary screen (AID 624349; in the data active means parasite load remaining mostly below about 12%, no sharp cut-off; inactive means mostly above about 10%;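 further: 100% = mean of DMSO negative control wells on the same plate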); settings: P. berghei liver stage in HepG2, luciferase luminescence, concentration not given here; parasite load remaining: stronger effect = lower value; viability: measured here: HepG2 viability without parasites
# [9] = molecular target: 6-phosphogluconate dehydrogenase, decarboxylating (Homo sapiens) (UniProt P52209); assay: inhibition of human phosphogluconate dehydrogenase – biochemical, recombinant enzyme, NADPH absorbance, primary screen (AID 1159550); settings: recombinant 6PGD, NADPH absorbance 341 nm; at 10 µM; stronger effect = higher value
# [10] = EMT-state selective cytotoxicity in co-culture – imaging, PC-3E GFP, TEM4-18 mCherry, primary screen (AID 1345086;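 active means compounds killing one labelled cell type while sparing the other, by normalised counts and ratio limits, not self-fluorescent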;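 on all read-outs here: cells exposed to compound for 72 h before imaging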;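 on red/green cell ratio (normalised): normalised mesenchymal count divided by normalised epithelial count so high means epithelial killing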); settings: PC-3E GFP / TEM4-18 mCherry co-culture, imaging cell counts, at 1 µM; for red/green cell ratio (normalised): actives lie on both sides
# [11] = tested on: Aerobactin synthetase IucA (Klebsiella pneumoniae hvKP1); assay: IucA enzyme inhibition, primary screen, biochemical, Spectrum library (AID 1346200; call rule not given here;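 further: 100% = wells without compound and 0% = wells lacking enzyme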); settings: malachite green pyrophosphate, A620, at 8 µM, stronger effect = lower value
# [12] = molecular target: Mitogen-activated protein kinase 7 (Homo sapiens) (UniProt Q13164); assay: Gal4-ERK5 driven luciferase induction – cell-based, HTS, primary screen (AID 1508626;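 active means luciferase signal above three times the same-plate solvent-only control wells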;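 further: luciferase driven by Gal4-ERK5 fusion binding five Gal4 sites before minimal TATA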); settings: HeLa Gal4-ERK5 transactivation, 18 h, at 5 µM, stronger effect = higher value
# [13] = GFP-Q80 aggregate reduction, neuronal-like cells, cell-based, NGF-treated PC12, GFPQ80 (AID 1614); settings: PC12 NGF-treated GFP-polyQ80 inclusion reduction;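 further: lower means fewer inclusions and 0 means no inclusions at all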
# [14] = viability loss with induced miR-34 in A549 – imaging, A549 dox-inducible miR-34, nuclei and caspase counts, primary screen (AID 1347080;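 active means compounds whose cell count with miR-34 switched on is under 0.7 times the count with it off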); settings: A549 miR-34 inducible, Hoechst nuclei count, 48 h
# [15] = molecular target: NAD(+) hydrolase SARM1 (Homo sapiens) (UniProt Q6SZW1); assay: blocking NAD cleavage by SARM1 SAM-TIR – cell lysate, NAD-Glo luminescence (AID 1508614;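 active means compound whose remaining NAD level is above about 45 nM, limit read from the data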); settings: SAM-TIR HEK293T lysate NADase, at 1 µM, stronger effect = higher value
# [16] = viability loss in pontine glioma line – cell-based, SU-DIPG-XIII, MIPE4.0, CellTiter-Glo, qHTS, dose response (AID 1347061; cut-off not given, nearly all actives have AC50 up to about 37 µM;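 further: cells exposed to compound for 48 hours before readout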); settings: CellTiter-Glo ATP luminescence
# [17] = viability loss in pontine glioma line – cell-based, SU-DIPG-IV, MIPE4.0, CellTiter-Glo, qHTS, dose response (AID 1347063; cut-off not given, nearly all actives have AC50 up to about 30 µM;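 further: compound exposure lasted 48 hours before the viability readout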); settings: CellTiter-Glo ATP luminescence
# [18] = growth inhibition of DIPG cells – cell-based, MIPE4.0 library, CellTiter-Glo luminescence, qHTS (AID 1347066; cut-off not given, nearly all actives have AC50 up to about 30 µM;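 further: cells exposed to compound for 48 hours before readout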); settings: SU-DIPG-VI viability, CellTiter-Glo ATP luminescence
# [19] = molecular target: ATP-dependent translocase ABCB1 (Homo sapiens) (UniProt P08183); assay: P-glycoprotein substrate transport blockade – cell-based (AID 377; in the data active means fluorescence slope change above about 50%); settings: MDR1-expressing cells, fluorescent substrate accumulation slope; stronger effect = higher value; concentration not given here
# [20] = compounds altering viability of human ES cells (AID 493140; call rule not given here;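 further: cells exposed to compounds for four days before counting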); settings: human embryonic stem cell survival screen; stronger effect = higher value
# [21] = MELAS cybrid and Rieske KO viability enhancers – cell-based, MELAS cybrids, Rieske KO mouse fibroblasts, CellTiter-Glo, primary screen (AID 1508586;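 active means mean z-score across replicates of 1.96 or higher in either the MELAS or the Rieske mutant cell line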;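 further: z relative to plate mean and SD of compound and empty wells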); settings: low glucose
# [22] = measured here: epithelial PC-3E GFP cell survival
# [23] = measured here: mesenchymal TEM4-18 mCherry cell survival
# [24] = measured here: relative caspase fold change +Dox/-Dox
# [25] = measured here: total cells with miR-34 induction, stronger effect = lower value
# [26] = measured here: total cells without miR-34 induction
# Mitogen-activated protein kinase 7 (Homo sapiens), sequence (Q13164 whole entry, looked up, the tested form may be a part): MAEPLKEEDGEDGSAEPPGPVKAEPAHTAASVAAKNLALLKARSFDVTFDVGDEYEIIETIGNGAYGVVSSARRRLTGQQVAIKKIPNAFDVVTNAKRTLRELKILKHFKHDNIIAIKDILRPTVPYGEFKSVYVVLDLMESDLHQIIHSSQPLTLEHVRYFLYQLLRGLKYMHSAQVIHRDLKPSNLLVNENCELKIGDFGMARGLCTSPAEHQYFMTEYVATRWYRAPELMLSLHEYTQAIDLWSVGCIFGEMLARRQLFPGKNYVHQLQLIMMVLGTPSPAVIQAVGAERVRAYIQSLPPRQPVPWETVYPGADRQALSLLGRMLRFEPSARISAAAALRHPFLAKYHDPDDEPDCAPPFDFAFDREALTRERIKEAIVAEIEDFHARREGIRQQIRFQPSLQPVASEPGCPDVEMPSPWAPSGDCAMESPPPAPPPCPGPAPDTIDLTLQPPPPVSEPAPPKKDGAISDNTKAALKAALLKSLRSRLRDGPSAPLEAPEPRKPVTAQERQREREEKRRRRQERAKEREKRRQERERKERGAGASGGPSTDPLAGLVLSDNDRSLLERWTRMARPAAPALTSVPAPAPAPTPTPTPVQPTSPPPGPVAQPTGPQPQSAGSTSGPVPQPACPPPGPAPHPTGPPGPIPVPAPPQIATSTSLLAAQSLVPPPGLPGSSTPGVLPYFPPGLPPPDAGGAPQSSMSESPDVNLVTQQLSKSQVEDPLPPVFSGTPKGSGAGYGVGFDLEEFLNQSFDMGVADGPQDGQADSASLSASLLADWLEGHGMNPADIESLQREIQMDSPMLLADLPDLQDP
# 6-phosphogluconate dehydrogenase, decarboxylating (Homo sapiens), sequence (P52209 whole entry, looked up): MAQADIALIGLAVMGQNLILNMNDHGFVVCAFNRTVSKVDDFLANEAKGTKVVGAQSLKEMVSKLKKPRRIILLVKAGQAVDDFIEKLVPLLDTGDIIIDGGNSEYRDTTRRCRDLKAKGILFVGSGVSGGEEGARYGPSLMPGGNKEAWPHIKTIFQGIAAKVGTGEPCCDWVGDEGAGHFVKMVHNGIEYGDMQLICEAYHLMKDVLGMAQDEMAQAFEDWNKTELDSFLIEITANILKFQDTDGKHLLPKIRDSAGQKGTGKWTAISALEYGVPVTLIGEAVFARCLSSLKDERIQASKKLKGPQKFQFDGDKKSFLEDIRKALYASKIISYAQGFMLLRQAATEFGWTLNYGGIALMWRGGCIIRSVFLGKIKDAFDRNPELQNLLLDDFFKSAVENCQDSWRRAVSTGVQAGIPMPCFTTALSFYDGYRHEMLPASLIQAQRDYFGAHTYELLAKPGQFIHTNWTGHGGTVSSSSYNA
# ATP-dependent translocase ABCB1 (Homo sapiens), sequence (P08183 whole entry, looked up): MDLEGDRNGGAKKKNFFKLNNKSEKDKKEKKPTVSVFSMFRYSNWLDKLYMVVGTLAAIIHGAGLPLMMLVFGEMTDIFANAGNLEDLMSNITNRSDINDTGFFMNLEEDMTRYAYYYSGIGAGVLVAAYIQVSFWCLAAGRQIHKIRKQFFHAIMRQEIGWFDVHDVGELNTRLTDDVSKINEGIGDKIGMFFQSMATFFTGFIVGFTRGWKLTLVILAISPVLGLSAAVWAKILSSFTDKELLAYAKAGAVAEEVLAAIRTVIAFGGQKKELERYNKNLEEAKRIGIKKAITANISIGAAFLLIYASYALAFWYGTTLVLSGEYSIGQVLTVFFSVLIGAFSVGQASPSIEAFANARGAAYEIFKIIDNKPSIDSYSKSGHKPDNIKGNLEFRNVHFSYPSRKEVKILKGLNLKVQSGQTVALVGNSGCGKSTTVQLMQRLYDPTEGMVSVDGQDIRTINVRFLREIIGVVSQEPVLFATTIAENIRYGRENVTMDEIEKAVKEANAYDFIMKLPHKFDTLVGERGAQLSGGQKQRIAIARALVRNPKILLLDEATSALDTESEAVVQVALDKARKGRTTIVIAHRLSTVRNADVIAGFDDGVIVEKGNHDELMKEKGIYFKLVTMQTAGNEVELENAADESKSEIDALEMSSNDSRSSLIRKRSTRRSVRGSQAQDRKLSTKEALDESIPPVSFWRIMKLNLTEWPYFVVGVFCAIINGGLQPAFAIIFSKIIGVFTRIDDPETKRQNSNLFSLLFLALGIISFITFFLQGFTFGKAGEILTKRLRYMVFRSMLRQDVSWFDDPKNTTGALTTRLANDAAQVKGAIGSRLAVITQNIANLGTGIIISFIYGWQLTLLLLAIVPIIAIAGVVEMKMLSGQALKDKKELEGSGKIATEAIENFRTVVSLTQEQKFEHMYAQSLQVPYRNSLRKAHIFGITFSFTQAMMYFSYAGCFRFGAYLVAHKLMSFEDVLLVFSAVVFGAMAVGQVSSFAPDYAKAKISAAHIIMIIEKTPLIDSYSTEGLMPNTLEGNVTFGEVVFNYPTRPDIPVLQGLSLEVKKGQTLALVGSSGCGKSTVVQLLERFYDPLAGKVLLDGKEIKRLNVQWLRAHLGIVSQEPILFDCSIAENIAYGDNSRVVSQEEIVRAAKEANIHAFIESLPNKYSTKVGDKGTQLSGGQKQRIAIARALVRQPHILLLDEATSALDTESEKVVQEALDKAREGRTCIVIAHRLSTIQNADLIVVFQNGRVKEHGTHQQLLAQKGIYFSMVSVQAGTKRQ
# NAD(+) hydrolase SARM1 (Homo sapiens), sequence (Q6SZW1 whole entry, looked up): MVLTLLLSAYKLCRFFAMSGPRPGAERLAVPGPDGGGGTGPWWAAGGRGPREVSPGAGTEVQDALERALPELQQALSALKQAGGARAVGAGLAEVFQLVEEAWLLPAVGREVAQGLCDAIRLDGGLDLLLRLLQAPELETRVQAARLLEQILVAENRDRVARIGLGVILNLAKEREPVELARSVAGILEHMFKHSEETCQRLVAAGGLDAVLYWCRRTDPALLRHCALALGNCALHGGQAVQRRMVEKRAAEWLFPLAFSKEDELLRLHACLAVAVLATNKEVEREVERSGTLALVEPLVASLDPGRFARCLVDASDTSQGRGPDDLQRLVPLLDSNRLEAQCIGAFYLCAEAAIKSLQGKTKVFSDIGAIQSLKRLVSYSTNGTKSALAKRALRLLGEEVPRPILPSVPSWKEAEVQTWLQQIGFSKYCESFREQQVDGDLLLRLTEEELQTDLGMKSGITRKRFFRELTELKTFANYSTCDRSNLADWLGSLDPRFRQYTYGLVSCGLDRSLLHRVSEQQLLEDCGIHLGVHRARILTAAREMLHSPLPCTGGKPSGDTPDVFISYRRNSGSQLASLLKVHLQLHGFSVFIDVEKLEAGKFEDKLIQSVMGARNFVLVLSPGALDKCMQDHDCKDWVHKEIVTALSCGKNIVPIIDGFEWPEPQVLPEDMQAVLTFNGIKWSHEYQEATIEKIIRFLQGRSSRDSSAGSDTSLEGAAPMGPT
smiles,measurement,setting,value
C=CCc1ccc2c(c1)OCO2,inhibition,[1],-35.5%
same,score,[2],0.7
same,rescue above control,[3],-4.01
same,cytochrome c release ratio,[4],0.78
same,inhibition of aggregation,[5],27.9%
same,glutamate uptake change,[6],1.11%
same,aggregation suppression score,[7],0.706
same,parasite load remaining,[8],147% (inactive)
same,viability,[8],87.4%
same,inhibition,[9],7.49% (inactive)
same,red/green cell ratio (normalised),[10],0.79 (inactive)
same,normalised cell number,[10]; [22],1.31
same,normalised cell number,[10]; [23],1.03
same,activity remaining,[11],124% (inactive)
same,luciferase signal,[12],40 AU (inactive)
C=C(C)[C@@H]1[C@H]2OC(=O)[C@@H]1[C@]1(O)C[C@H]3O[C@]34C(=O)O[C@H]2[C@]14C,inhibition,[1],-31.3%
same,score,[2],1.33
same,rescue above control,[3],6.9
same,cytochrome c release ratio,[4],0.8
same,inhibition of aggregation,[5],48.7%
same,glutamate uptake change,[6],1.09%
same,inclusion score,[13],2
same,aggregation suppression score,[7],1.46
same,inhibition,[9],2.77% (inactive)
same,red/green cell ratio (normalised),[10],1.08 (inactive)
same,normalised cell number,[10]; [22],0.99
same,normalised cell number,[10]; [23],1.06
same,luciferase signal,[12],76 AU (inactive)
C=C1C2CC[C@@]3(C)[C@H](c4ccoc4)OC(=O)C[C@]13O[C@H]1CC(=O)C(C)(C)[C@H](C(OC(C)=O)C(=O)OC)[C@@]21C (stereo partly drawn),inhibition,[9],6.78% (inactive)
same,activity remaining,[11],88.1% (inactive)
Oc1c(Cl)c(Cl)c(Cl)c(Cl)c1Cl,inhibition,[9],4.09% (inactive)
same,red/green cell ratio (normalised),[10],0.88 (inactive)
same,normalised cell number,[10]; [22],1.25
same,normalised cell number,[10]; [23],1.1
same,luciferase signal,[12],480 AU (active)
CNc1ccc(C(=O)CC(O)CCC(C)C2OC(=O)CC(O)CC(=O)CC(O)CC(O)CC(O)CC(O)CC3(O)CC(O)C(C(=O)OC)C(CC(O[C@@H]4O[C@H](C)[C@@H](O)[C@H](N)[C@@H]4O)/C=C/C=C/C=C/C=C/C=C/C=C/C=C/C2C)O3)cc1 (stereo partly drawn),parasite load remaining,[8],132% (inactive) and 33.6% (inactive)
same,viability,[8],90% and 101%
same,inhibition,[9],2.08% (inactive)
same,red/green cell ratio (normalised),[10],1.39 (inactive)
same,normalised cell number,[10]; [22],0.82
same,normalised cell number,[10]; [23],1.14
same,fold change,[14]; stronger effect = lower value,0.878 (inactive)
same,fold change,[14]; [24],3.37
same,cell count,[14]; [25],11000
same,cell count,[14]; [26],12500
same,remaining NAD,[15],10 nM (inactive)
COc1nc(NC(C)C)nc(NC(C)C)n1,inhibition,[9],-20.6% (inactive)
same,activity remaining,[11],117% (inactive)
N#C[C@H](O[C@@H]1O[C@H](CO[C@@H]2O[C@H](CO)[C@@H](O)[C@H](O)[C@H]2O)[C@@H](O)[C@H](O)[C@H]1O)c1ccccc1,inhibition,[9],-14.3% (inactive)
same,AC50,[16],23.5 µM (active)
same,AC50,[17],8.33 µM (active)
same,AC50,[18],20.9 µM (active)
same,luciferase signal,[12],56 AU (inactive)
C[C@]12CC[C@H](O)C[C@@H]1CC[C@@H]1[C@@H]2CC[C@]2(C)C(=O)CC[C@@H]12,fluorescence slope change,[19],99.1% (active)
same,survival,[20],10.7 (inactive)
same,parasite load remaining,[8],91.7% (inactive) and 87.8% (inactive)
same,viability,[8],100% and 84.1%
same,inhibition,[9],18.5% (inactive)
same,fold change,[14]; stronger effect = lower value,0.944 (inactive)
same,fold change,[14]; [24],1.47
same,cell count,[14]; [25],7960
same,cell count,[14]; [26],8440
same,z-score,"[21]; MELAS cybrid survival, CellTiter-Glo 48 h, stronger effect = higher value",0.265 (inactive)
same,z-score,"[21]; Rieske KO mouse fibroblast survival, CellTiter-Glo 72 h",0.304
same,luciferase signal,[12],20 AU (inactive)
COc1cc([C@@H]2c3cc4c(cc3[C@H](OC(C)=O)[C@H]3COC(=O)[C@@H]23)OCO4)cc(OC)c1OC,inhibition,[9],-3.31% (inactive)
same,activity remaining,[11],96.2% (inactive)
same,luciferase signal,[12],64 AU (inactive)
